# Unmarked numbers belong to inactive results. The rule behind the calls is not given here.
# Target: Pantothenate synthetase (Mycobacterium tuberculosis (strain ATCC 25618 / H37Rv)) (UniProt P9WIL5)
# Experiment: Coupled enzyme confirmation of inhibitors against recombinant Mtb PanC (AID 375);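 note: 0% = full reaction with vehicle and 100% = no enzyme background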
# Conditions: coupled enzyme assay; at 10 µM, stronger effect = higher value
# Sequence of Pantothenate synthetase (Mycobacterium tuberculosis (strain ATCC 25618 / H37Rv)) (P9WIL5 whole entry, looked up): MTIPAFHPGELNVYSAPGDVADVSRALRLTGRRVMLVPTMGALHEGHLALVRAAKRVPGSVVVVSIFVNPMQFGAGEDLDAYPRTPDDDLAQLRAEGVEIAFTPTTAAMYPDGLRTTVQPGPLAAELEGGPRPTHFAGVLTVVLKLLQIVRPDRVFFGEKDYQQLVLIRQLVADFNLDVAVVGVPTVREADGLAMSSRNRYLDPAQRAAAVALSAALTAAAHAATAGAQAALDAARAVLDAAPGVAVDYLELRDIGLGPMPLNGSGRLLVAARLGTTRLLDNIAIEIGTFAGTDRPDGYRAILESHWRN
row,Compound,inhibition
1,CCCNC(=O)CS(=O)(=O)Cc1nc(-c2cccc(OC)c2)oc1C,0%
2,O=C(NCc1cccs1)C(Cc1ccccc1)n1cccc1 (centres undefined),0%
3,COCCCNC(=O)CSc1ccc(Cl)cc1,0%
4,COc1ccc(N2CCN(C(=O)C(C)(C)Oc3ccc(Cl)cc3)CC2)cc1,0%
5,O=C1CC(N2CCN(c3ccc(Cl)c(Cl)c3)CC2)C(=O)N1 (centres undefined),0%
6,CCCCN(Cc1cc2cc(OC)ccc2[nH]c1=O)C(=O)COc1ccccc1,2%
7,CC(=O)Nc1ccc(OCC(O)Cn2nc(C)nc2C)cc1 (centres undefined),4%
8,CCOC(=O)c1ccccc1NC(=O)CSc1nc2c(c(=O)n(C)c(=O)n2C)n1C,0%
9,COc1cc(NC(=O)C2C3C=CC(C3)C2C(=O)O)c(OC)cc1Cl (centres undefined),0%
10,CCOC(=O)N1CCC(N2C(=O)c3ccccc3C2Nc2cc(Cl)c(OC)cc2OC)CC1 (centres undefined),0%
11,COc1ccc(N(C(=O)c2ccco2)S(=O)(=O)c2cc(OC)ccc2OC)cc1,0%
12,CCOc1ccc(C(=O)N(CN2CCCC2=O)c2ccc(C)cc2)cc1,0%
13,CCOC(=O)c1cc2c(=O)n3ccccc3nc2n(CC2CCCO2)c1=NC(C)=O (centres undefined),4%
14,CCCCn1c(NCCC)nc2c1c(=O)[nH]c(=O)n2C,0%
15,CCCCC(=O)NCCNc1nc2c(c(=O)n(C)c(=O)n2C)n1Cc1ccccc1,0%
16,CC(=O)c1cccc(NC(=O)N2C3CCC2CC(O)(c2cccnc2)C3)c1 (centres undefined),0%
17,CCNc1nc(N2CCCCC2)nc(-n2nnc(C(=O)OCC)c2C)n1,2%
18,Cc1cc2oc(=O)cc(CN3CCCCC3)c2cc1C(C)C,0%
19,CCOC(=O)c1ccc(NC(=O)c2ccc(NS(C)(=O)=O)cc2)cc1,0%
20,C/C(=N\O)c1ccc2c3c([nH]c2c1)CCCC3,2%

row,Compound,inhibition
1,O=C1C2C3C=CC(C3=C3CCCCC3)C2C(=O)N1c1ccccc1 (centres undefined),0%
2,Nc1cc(=O)[nH]c(SCC(=O)Nc2ccc(Br)cc2)n1,2%
3,COc1cccc(C(=O)N2CCCC(c3nc(-c4cccs4)no3)C2)c1 (centres undefined),0%
4,CSc1ccc(-c2nc(CSCC(=O)N3CCOCC3)c(C)o2)cc1,0%
5,COc1ccc2ccccc2c1CN1CCCC(CO)C1 (centres undefined),0%
6,CC(C)(C)OC(=O)NCCc1nnc(SCC(=O)c2ccc(Cl)cc2)o1,0%
7,O=C(CSc1nc(-c2ccco2)cc(C(F)(F)F)n1)N1CCCc2ccccc21,5%
8,Cc1ccc(C)c2[nH]c(=O)c(CCNC(=O)CC(C)(C)C)cc12,4%
9,Cc1cnc(C(=O)Nc2ccccc2-n2cccc2)cn1,3%
10,CCN(CC)CCNC(=O)c1ccc(N)cc1,0%
11,COc1ccc(/C(O)=C2/C(=O)C(=O)N(CCN(C)C)C2c2ccccn2)cc1OC (centres undefined),0%
12,C=CCOC(=O)CCC(=O)Nc1cc(OC)nc(OC)n1,0%
13,O=C(C1CCCN(S(=O)(=O)c2cnc[nH]2)C1)N1CC(=O)N(CCc2ccccc2)C(=O)C1 (centres undefined),0%
14,O=C(Nc1ccc(F)cc1)N(Cc1ccco1)Cc1cc2cc3c(cc2[nH]c1=O)OCO3,0%
15,NC(N)=Nc1nc(CSCC/C(N)=N/S(N)(=O)=O)cs1,0%
16,CCc1cccc2c(=O)c(C(=O)N3CCCCCC3)c[nH]c12,0%
17,COc1ccc(C(O)C(CN2CCOCC2)c2ccccc2)cc1F (centres undefined),2%
18,Cc1cccc(NC2SC(=O)N(c3ccccc3)C2=O)c1 (centres undefined),0%
19,CCOC(=O)c1nnn(CC(=O)Nc2cccc(F)c2)c1C(=O)OCC,3%

# — PubChem BioAssay
